# Experimental data taken from PubChem BioAssay.
# Where “and” joins values, the source holds several entries; their conditions need not be identical. Equal entries are not always repeated. Records with an inconclusive call do not appear. Calls of active or inactive are those of the source. Unless noted, the rule behind the calls is not given here.
# Legend:
# [1] = liver-stage malaria parasite growth inhibition, primary screen, cell-based, HepG2, luciferase luminescence, HepG2 viability (AID 624349; in the data active = parasite load remaining mostly below about 12%, no sharp cut-off; inactive = mostly above about 10%;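 note: 100% = mean of DMSO negative control wells on the same plate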); details: P. berghei liver stage in HepG2, luciferase luminescence, concentration not given here; parasite load remaining: stronger effect = lower value; viability: measured here: HepG2 viability without parasites
# [2] = kinase inhibitors against Plasmodium liver-stage infection, cell-based, known kinase inhibitor set, luminescence, hepatoma host viability (AID 624392); details: Plasmodium liver stage in hepatoma cells, luciferase luminescence, concentration not given here; liver cell % of control: measured here: host liver cell viability; parasite % of control: stronger effect = lower value;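 note: infected cells incubated roughly two days before readout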
# [3] = modulators of glucocorticoid suppression of NF-kB, cell-based, luciferase, IL-1B stimulus, dexamethasone (AID 624486); details: NF-kB luciferase reporter, IL-1B + dexamethasone, luminescence; percent of negative control (+Dex): actives lie on both sides, concentration not given here; z-score: measured here: IL-1B alone, no Dex;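 for percent of negative control (+Dex): 100% = mean signal of vehicle control wells on the plate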
# [4] = kinase inhibitors altering Pseudomonas killing of worms, whole organism (AID 651566);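 note: tested at 14 µM; sign flipped so higher z means a lower ratio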; details: C. elegans killed by P. aeruginosa, survival ratio
# [5] = activators of macrophage pro-inflammatory response, cell-based, murine, luminescence (AID 652131); details: murine macrophage pro-inflammatory reporter, stronger effect = higher value
# [6] = molecular target: Cellular tumor antigen p53 (Homo sapiens) (UniProt P04637); assay: kinase inhibitors altering GFP-p53 stability in HPV16-positive cells, imaging, known kinase inhibitor set, EGFP/DsRed ratio (AID 1053116); details: stronger effect = higher value; EGFP object count: measured here: GFP-p53 positive objects count;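 note: cells exposed to compounds for 24 h at 37 °C before reading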
# Chain of Cellular tumor antigen p53 (Homo sapiens) (P04637 whole entry, looked up): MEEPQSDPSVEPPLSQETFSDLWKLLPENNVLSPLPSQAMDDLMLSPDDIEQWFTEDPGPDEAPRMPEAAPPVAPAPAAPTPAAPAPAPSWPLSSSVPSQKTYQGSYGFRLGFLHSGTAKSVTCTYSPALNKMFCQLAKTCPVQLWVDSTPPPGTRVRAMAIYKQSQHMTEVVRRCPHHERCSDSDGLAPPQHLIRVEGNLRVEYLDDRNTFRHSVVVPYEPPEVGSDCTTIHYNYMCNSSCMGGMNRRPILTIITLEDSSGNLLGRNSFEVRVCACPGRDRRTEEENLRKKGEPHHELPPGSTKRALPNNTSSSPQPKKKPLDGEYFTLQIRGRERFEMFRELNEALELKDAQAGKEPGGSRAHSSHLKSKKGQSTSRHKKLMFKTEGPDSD
# [7] = IRF3 reporter activation in THP-1 macrophages, cell-based, PMA-stimulated THP-1, luminescence (AID 1053176); details: PMA-differentiated THP-1, IRF3 reporter luminescence; stronger effect = higher value
# [8] = viability loss in pontine glioma line – cell-based, SU-DIPG-XXV, MIPE5.0, CellTiter-Glo, qHTS, dose response (AID 1347065; cut-off not given, nearly all actives have AC50 up to about 26 µM;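 note: cells exposed to compound for 48 hours before ATP readout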); details: CellTiter-Glo ATP luminescence
# [9] = JHH-DIPG-1 glioma cell viability, MIPE5.0 library, CellTiter-Glo luminescence, qHTS (AID 1347067; cut-off not given, nearly all actives have AC50 up to about 26 µM;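 note: cells exposed to compound for 48 hours before readout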); details: JHH-DIPG-1 glioma viability, CellTiter-Glo ATP luminescence
# [10] = SU-DIPG-XXV glioma cell viability, MIPE5.0 library, qHTS (AID 1347068; cut-off not given, nearly all actives have IC50 up to about 30 µM)
# [11] = sensitizers of A549 cells to miR-34 induction, primary screen, imaging, A549 dox-inducible miR-34, nuclei and caspase counts (AID 1347080;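 active = compounds whose cell count with miR-34 switched on is under 0.7 times the count with it off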); details: A549 miR-34 inducible, Hoechst nuclei count, 48 h
# [12] = survival rescue of mitochondrial mutant cells in low glucose, primary screen, MELAS cybrids, Rieske KO mouse fibroblasts, CellTiter-Glo (AID 1508586;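 active = mean z-score across replicates of 1.96 or higher in either the MELAS or the Rieske mutant cell line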;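 note: z relative to plate mean and SD of compound and empty wells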)
# [13] = growth inhibition of DIPG glioma cells, dose response, cell-based, SU-DIPG-XIII, MIPE4.0, CellTiter-Glo, qHTS (AID 1347061; cut-off not given, nearly all actives have AC50 up to about 37 µM;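 note: cells exposed to compound for 48 hours before readout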); details: SU-DIPG-XIII viability, CellTiter-Glo ATP luminescence
# [14] = growth inhibition of DIPG glioma cells, dose response, cell-based, JHH-DIPG-1, MIPE4.0, CellTiter-Glo, qHTS (AID 1347062; cut-off not given, nearly all actives have AC50 up to about 27 µM); details: JHH-DIPG-1 viability, CellTiter-Glo ATP luminescence
# [15] = SU-DIPG-VI glioma cell viability, MIPE4.0 library, CellTiter-Glo luminescence, qHTS (AID 1347066; cut-off not given, nearly all actives have AC50 up to about 30 µM;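 note: cells exposed to compound for 48 hours before readout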); details: CellTiter-Glo ATP luminescence
# [16] = viability rescue of complex I mutant cybrids, primary screen, cell-based, galactose medium, ATP luminescence (AID 1645843;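 active = z-score of at least 1.8 in each of two replicates, scored against plate mean and spread of sample wells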;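 note: positive z means more ATP and so rescue of galactose-driven cybrid death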); details: complex I mutant cybrid cells, 72 h, stronger effect = higher value
# [17] = growth inhibition of DIPG glioma cells, dose response, cell-based, SU-DIPG-XVII, MIPE5.0, CellTiter-Glo, qHTS (AID 1347060; cut-off not given, nearly all actives have AC50 up to about 26 µM;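 note: cells exposed to compound for 48 hours before viability readout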); details: SU-DIPG-XVII viability, CellTiter-Glo ATP luminescence
# [18] = stronger effect = lower value, cell number ratio, induced over uninduced
# [19] = measured here: relative caspase fold change +Dox/-Dox
# [20] = measured here: total cells with miR-34 induction, stronger effect = lower value
# [21] = measured here: total cells without miR-34 induction
# [22] = MELAS cybrid survival, CellTiter-Glo 48 h, stronger effect = higher value
# [23] = Rieske KO mouse fibroblast survival, CellTiter-Glo 72 h
smiles,measurement,setting,value
COc1ccc(COc2ccc(Cc3cnc(N)nc3N)cc2OC)cc1,parasite load remaining,[1],13.9% (inactive)
same,viability,[1],98.2%
same,liver cell % of control,[2],99.1%
same,parasite % of control,[2],45.5% (inactive)
same,percent of negative control (+Dex),[3],90% (inactive)
same,z-score,[3],-0.44
same,z-score,[4],-0.075 (inactive)
same,z-score,[5],1.35 (inactive)
same,EGFP object count,[6],4.5
same,EGFP/DsRed ratio,[6],0.0511 (inactive)
same,fraction signal,[7],-0.003 (inactive)
same,outcome,[8],inactive
same,outcome,[9],inactive
same,outcome,[10],inactive
same,fold change,[11]; [18],0.931 (inactive)
same,fold change,[11]; [19],0.609
same,cell count,[11]; [20],7300
same,cell count,[11]; [21],7840
same,z-score,[12]; [22],-0.29 (inactive) and -0.397 (inactive)
same,z-score,[12]; [23],-0.126 and -1.03
Cc1ccc(O)cc1Nc1ccnc2cc(-c3ccccn3)ccc12,liver cell % of control,[2],100%
same,parasite % of control,[2],65.6% (inactive)
same,percent of negative control (+Dex),[3],89.5% (inactive)
same,z-score,[3],-0.24
same,z-score,[4],-1.05 (inactive)
same,z-score,[5],5.39 (inactive)
same,EGFP object count,[6],3.5
same,EGFP/DsRed ratio,[6],0.137 (inactive)
same,fraction signal,[7],0.014 (inactive)
same,z-score,[12]; [22],-0.612
same,z-score,[12]; [23],4.8
Cn1c(=O)c(Oc2ccc(F)cc2F)cc2cnc(NC3CCOCC3)nc21,percent of negative control (+Dex),[3],102% (inactive)
same,z-score,[3],-0.045
same,EGFP object count,[6],4
same,EGFP/DsRed ratio,[6],0.0482 (inactive)
same,fraction signal,[7],-0.007 (inactive)
same,outcome,[13],inactive
same,outcome,[14],inactive
same,outcome,[8],inactive
same,outcome,[15],inactive
same,outcome,[9],inactive
same,outcome,[10],inactive
c1cnn2ncc(-c3ccnc(Nc4ccc5c(c4)OCCO5)n3)c2c1,liver cell % of control,[2],141%
same,parasite % of control,[2],14% (inactive)
same,percent of negative control (+Dex),[3],5% (active)
same,z-score,[3],-9.09
same,z-score,[4],0.965 (inactive)
same,z-score,[5],-1.27 (inactive)
same,EGFP object count,[6],2.5
same,EGFP/DsRed ratio,[6],0.105 (inactive)
same,fraction signal,[7],-0.0005 (inactive)
same,z-score,[12]; [22],0.529 (inactive)
same,z-score,[12]; [23],0.76
Nc1nccc(-c2c(-c3ccc(F)cc3)nn3cc(C(F)(F)F)ccc23)n1,liver cell % of control,[2],111%
same,parasite % of control,[2],130% (inactive)
same,percent of negative control (+Dex),[3],107% (inactive)
same,z-score,[3],1.32
same,z-score,[4],-0.745 (inactive)
same,z-score,[5],-0.016 (inactive)
same,EGFP object count,[6],5.5
same,EGFP/DsRed ratio,[6],0.148 (inactive)
same,fraction signal,[7],-0.0075 (inactive)
same,z-score,[12]; [22],-0.218 (inactive)
same,z-score,[12]; [23],-0.148
CN(C)c1cc2c(Nc3ccc4c(cnn4Cc4ccccc4)c3)ncnc2cn1,liver cell % of control,[2],130%
same,parasite % of control,[2],78.7% (inactive)
same,percent of negative control (+Dex),[3],68% (inactive)
same,z-score,[3],-1.64
same,z-score,[4],0.66 (inactive)
same,z-score,[5],-0.608 (inactive)
same,EGFP object count,[6],3.5
same,EGFP/DsRed ratio,[6],0.0403 (inactive)
same,fraction signal,[7],-0.004 (inactive)
same,fold change,[11]; [18],1.64 (inactive)
same,fold change,[11]; [19],0.646
same,cell count,[11]; [20],3320
same,cell count,[11]; [21],2020
same,z-score,[12]; [22],-0.0495 (inactive)
same,z-score,[12]; [23],-0.233
same,z-score,[16],-0.71 (inactive)
NS(=O)(=O)c1ccc(N=Nc2c(O)[nH]c3cccc(CCc4ccncc4)c23)cc1,liver cell % of control,[2],87.4%
same,parasite % of control,[2],102% (inactive)
same,percent of negative control (+Dex),[3],92.5% (inactive)
same,z-score,[3],-0.56
same,z-score,[4],-0.35 (inactive)
same,z-score,[5],4.97 (inactive)
same,EGFP object count,[6],4
same,EGFP/DsRed ratio,[6],0.0896 (inactive)
same,fraction signal,[7],-0.003 (inactive)
same,z-score,[12]; [22],-0.234 (inactive)
same,z-score,[12]; [23],-0.178
CCn1c(-c2nonc2N)nc2c(C#CCN)ncc(OCCCN)c21,liver cell % of control,[2],63.5%
same,parasite % of control,[2],112% (inactive)
same,percent of negative control (+Dex),[3],85% (inactive)
same,z-score,[3],-0.55
same,z-score,[4],-0.71 (inactive)
same,z-score,[5],3.14 (inactive)
same,EGFP object count,[6],6
same,EGFP/DsRed ratio,[6],0.152 (inactive)
same,fraction signal,[7],-0.008 (inactive)
same,z-score,[12]; [22],-0.193 (inactive)
same,z-score,[12]; [23],-0.317
Fc1ccc(-c2ncn(CCCN3CCOCC3)c2-c2ccncc2)cc1,liver cell % of control,[2],110%
same,parasite % of control,[2],145% (inactive)
same,percent of negative control (+Dex),[3],98.5% (inactive)
same,z-score,[3],1.32
same,z-score,[4],0.18 (inactive)
same,z-score,[5],-0.092 (inactive)
same,EGFP object count,[6],4
same,EGFP/DsRed ratio,[6],0.0405 (inactive)
same,fraction signal,[7],-0.0075 (inactive)
same,z-score,[12]; [22],-1.02 (inactive)
same,z-score,[12]; [23],0.219
CN1C(=O)C(c2c[nH]c3ccccc23)=C(c2c[nH]c3ccccc23)C1=O,parasite load remaining,[1],34.8% (inactive)
same,viability,[1],125%
same,liver cell % of control,[2],87.4%
same,parasite % of control,[2],30.7% (inactive)
same,percent of negative control (+Dex),[3],96.5% (inactive)
same,z-score,[3],-0.615
same,EGFP object count,[6],3
same,EGFP/DsRed ratio,[6],0.0517 (inactive)
same,fraction signal,[7],-0.0095 (inactive)
same,fold change,[11]; [18],0.868 (inactive)
same,fold change,[11]; [19],1.05
same,cell count,[11]; [20],5070
same,cell count,[11]; [21],5840
COc1ccc(-c2oc3ncnc(N)c3c2-c2ccc(NC(=O)Nc3cc(C(F)(F)F)ccc3F)cc2)cc1,liver cell % of control,[2],50%
same,parasite % of control,[2],186% (inactive)
same,percent of negative control (+Dex),[3],93.5% (inactive)
same,z-score,[3],-2.24
same,z-score,[4],0.785 (inactive)
same,z-score,[5],-0.472 (inactive)
same,EGFP object count,[6],6
same,EGFP/DsRed ratio,[6],0.0596 (inactive)
same,fraction signal,[7],0.007 (inactive)
same,AC50,[17],3.72 µM (active)
same,AC50,[8],1.66 µM (active)
same,AC50,[9],9.34 µM (active)
same,z-score,[12]; [22],-1.1 (inactive)
same,z-score,[12]; [23],-0.0748
O=C1NC(=O)C(c2ccccc2Cl)=C1Nc1cccc(O)c1,liver cell % of control,[2],91.7%
same,parasite % of control,[2],148% (inactive)
same,percent of negative control (+Dex),[3],88% (inactive)
same,z-score,[3],-0.19
same,z-score,[4],-0.34 (inactive)
same,z-score,[5],0.132 (inactive)
same,EGFP object count,[6],5.5
same,EGFP/DsRed ratio,[6],0.0989 (inactive)
same,fraction signal,[7],-0.003 (inactive)
same,z-score,[12]; [22],-0.289 (inactive)
same,z-score,[12]; [23],-0.424
O=C(Nc1ccc(Oc2ccc3nc(NC(=O)c4ccccc4)[nH]c3c2)cc1)Nc1cc(C(F)(F)F)ccc1F,liver cell % of control,[2],151%
same,parasite % of control,[2],113% (inactive)
same,percent of negative control (+Dex),[3],102% (inactive)
same,z-score,[3],0.635
same,z-score,[4],-0.485 (inactive)
same,z-score,[5],-1.71 (inactive)
same,EGFP object count,[6],2.5
same,EGFP/DsRed ratio,[6],0.0378 (inactive)
same,fraction signal,[7],-0.006 (inactive)
same,z-score,[12]; [22],8.17 (active)
same,z-score,[12]; [23],1.84
